Source: PubChem BioAssay (Tox21)
“And” between values parts separate entries of the source, which are not always exact repeats. Equal entries are not always repeated. Inconclusive results are not listed. Where a structure was tested more than once in an assay, its records may differ in their call. The source made the active and inactive calls. Unless noted, the call rests on the fitted dose curve; in most records, active means well fitted curve in the direction sought with a large enough effect in the repeat runs; inconclusive means weak or mixed curves; inactive means no such curve, though single readings can be large; an effect the other way counts as inactive or inconclusive.

How the values were obtained:
[1] = qHTS assay to identify small molecule that activate the aryl hydrocarbon receptor (AhR) signaling pathway - cell viability counter screen (AID 743086); further: nearly all actives have a fitted effect of over 45% in size; further: potency means the concentration at half of the fitted maximal effect
How it was run: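 HepG2-AhR-luc (HG2L7.5c1) cells, 4000/well, were preincubated 5 h at 37C, exposed to compound in qHTS format for 24 hr at 37C, then given CellTiter-Fluor for 30 min; viability was read as fluorescence in the reporter wells.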

[2] = biological target: Peroxisome proliferator-activated receptor gamma (Homo sapiens) (UniProt P37231); assay: qHTS assay to identify small molecule agonists of the peroxisome proliferator-activated receptor gamma (PPARg) signaling pathway (AID 743094; active means well fitted activation curve with a large enough effect in the signal ratio in the repeat runs, not every such curve was filed as active; the % refers to the signal ratio)
Chain of Peroxisome proliferator-activated receptor gamma (Homo sapiens) (P37231 whole entry, looked up): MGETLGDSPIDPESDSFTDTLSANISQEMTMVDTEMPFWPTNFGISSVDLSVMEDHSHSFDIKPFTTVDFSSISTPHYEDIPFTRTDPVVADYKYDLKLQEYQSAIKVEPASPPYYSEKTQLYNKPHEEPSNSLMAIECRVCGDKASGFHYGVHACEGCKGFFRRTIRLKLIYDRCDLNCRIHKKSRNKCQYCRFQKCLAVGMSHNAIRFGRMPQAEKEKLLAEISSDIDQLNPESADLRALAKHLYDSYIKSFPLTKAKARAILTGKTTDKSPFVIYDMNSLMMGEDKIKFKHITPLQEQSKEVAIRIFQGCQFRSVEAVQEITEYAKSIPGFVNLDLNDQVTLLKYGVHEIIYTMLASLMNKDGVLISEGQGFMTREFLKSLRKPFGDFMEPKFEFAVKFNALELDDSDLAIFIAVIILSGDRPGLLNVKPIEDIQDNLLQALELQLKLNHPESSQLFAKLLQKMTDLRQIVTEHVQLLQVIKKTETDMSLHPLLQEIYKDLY
How it was run: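 Agonist activity was taken from a beta-lactamase reporter (FRET substrate, 1 h at room temperature) in HEK293H cells carrying a PPARg UAS-bla construct. Compounds in DMSO were incubated 17 h at 37C after a 5 h cell pre-incubation.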

[3] = biological target: Peroxisome proliferator-activated receptor gamma (Homo sapiens) (UniProt P37231); assay: qHTS assay to identify small molecule antagonists of the peroxisome proliferator-activated receptor gamma (PPARg) signaling pathway (AID 743191; calls by dose curve; further: nearly all actives have a fitted effect of over 30% in size; further: potency means the concentration at half of the fitted maximal effect)
How it was run: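 GeneBLAzer PPARg UAS-bla HEK293H cells carrying a UAS-driven beta-lactamase reporter were plated at 3000 cells/well, preincubated 5 h at 37C, then given compound for 17 h at 37C; LiveBLAzer B/G FRET substrate was read after 1 h at room temperature.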

[4] = qHTS assay for small molecule agonists of the antioxidant response element (ARE) signaling pathway - cell viability counter screen (AID 743203; calls by dose curve; further: nearly all actives have a fitted effect of over 55% in size; further: potency means the concentration at half of the fitted maximal effect)
How it was run: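 Viability counter screen: CellTiter-Glo luminescence, read after 30 min at room temperature, in ARE-bla HepG2 wells. Compound exposure lasted 16 h at 37C/5% CO2, following a 5 h pre-incubation of the cells after plating.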

[5] = qHTS assay for small molecule activators of the heat shock response signaling pathway - cell viability counter screen (AID 743209); further: nearly all actives have a fitted effect of over 50% in size; further: potency means the concentration at half of the fitted maximal effect
How it was run: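 Cytotoxicity counter screen run in the same wells as the heat-shock bla reporter assay: HeLa HSE-bla cells, 5 h compound exposure at 37 C, viability read by CellTiter-Glo luminescence.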

[6] = qHTS assay for small molecule activators of the heat shock response signaling pathway (AID 743210; active means well fitted activation curve with a large enough effect in the signal ratio in the repeat runs, with a control signal flat, not every such curve was filed as active; the % refers to the signal ratio; further: series mostly up to about 63 µM)
How it was run: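 Heat shock element–beta-lactamase HeLa reporter cells; qHTS with compounds for 5 h at 37 C; detection by FRET substrate fluorescence after 2.5 h at RT.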

[7] = qHTS assay to identify small molecule agonists of the peroxisome proliferator-activated receptor delta (PPARd) signaling pathway - cell viability counter screen (AID 743211); further: nearly all actives have a fitted effect of over 55% in size; further: potency means the concentration at half of the fitted maximal effect
How it was run: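 PPARd-bla HEK293H cells (UAS-beta-lactamase reporter) were treated with compounds for 17 h at 37 C. Viability was then read in the same wells by CellTiter-Glo luminescence after 30 min at room temperature.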

[8] = qHTS assay to identify small molecule antagonists of the peroxisome proliferator-activated receptor delta (PPARd) signaling pathway - cell viability counter screen (AID 743213); further: nearly all actives have a fitted effect of over 50% in size; further: potency means the concentration at half of the fitted maximal effect
How it was run: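 PPARd-bla HEK293H cells were treated with compounds plus agonist L165041 (300 nM final) for 17 h at 37 C. Viability was then read in the same wells by CellTiter-Glo luminescence after 30 min at room temperature.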

[9] = biological target: Peroxisome proliferator-activated receptor delta (Homo sapiens) (UniProt Q03181); assay: qHTS assay to identify small molecule antagonists of the peroxisome proliferator-activated receptor delta (PPARd) signaling pathway (AID 743215; active means well fitted inhibition curve with a large enough effect in the signal ratio in the repeat runs, not every such curve was filed as active; the % refers to the signal ratio;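 further: cells stimulated with agonist L165041 at 300 nM final during compound exposure; series mostly up to about 62 µM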)
Chain of Peroxisome proliferator-activated receptor delta (Homo sapiens) (Q03181 whole entry, looked up): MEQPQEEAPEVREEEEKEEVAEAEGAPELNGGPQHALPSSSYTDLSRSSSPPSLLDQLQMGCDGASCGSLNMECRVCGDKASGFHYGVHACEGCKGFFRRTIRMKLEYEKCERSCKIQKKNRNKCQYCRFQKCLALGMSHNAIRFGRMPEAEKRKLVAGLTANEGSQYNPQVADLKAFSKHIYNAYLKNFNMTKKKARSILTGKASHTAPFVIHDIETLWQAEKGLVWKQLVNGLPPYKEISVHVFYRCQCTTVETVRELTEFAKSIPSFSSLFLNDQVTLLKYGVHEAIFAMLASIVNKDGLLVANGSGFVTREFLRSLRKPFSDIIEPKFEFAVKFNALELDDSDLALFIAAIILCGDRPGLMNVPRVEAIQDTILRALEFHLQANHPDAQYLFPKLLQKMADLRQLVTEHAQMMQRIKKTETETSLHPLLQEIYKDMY
How it was run: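 Agonist L165041 (300 nM final) added with compound to PPARd-bla HEK293H UAS-bla reporter cells; 17 h incubation at 37 C. Read-out: LiveBLAzer FRET substrate, 2 h at room temperature, fluorescence intensity.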

[10] = biological target: Bile acid receptor (Homo sapiens) (UniProt Q96RI1); assay: qHTS assay to identify small molecule antagonists of the farnesoid-X-receptor (FXR) signaling pathway (AID 743217; active means well fitted inhibition curve with a large enough effect in the signal ratio in the repeat runs, not every such curve was filed as active; the % refers to the signal ratio)
Chain of Bile acid receptor (Homo sapiens) (Q96RI1 whole entry, looked up): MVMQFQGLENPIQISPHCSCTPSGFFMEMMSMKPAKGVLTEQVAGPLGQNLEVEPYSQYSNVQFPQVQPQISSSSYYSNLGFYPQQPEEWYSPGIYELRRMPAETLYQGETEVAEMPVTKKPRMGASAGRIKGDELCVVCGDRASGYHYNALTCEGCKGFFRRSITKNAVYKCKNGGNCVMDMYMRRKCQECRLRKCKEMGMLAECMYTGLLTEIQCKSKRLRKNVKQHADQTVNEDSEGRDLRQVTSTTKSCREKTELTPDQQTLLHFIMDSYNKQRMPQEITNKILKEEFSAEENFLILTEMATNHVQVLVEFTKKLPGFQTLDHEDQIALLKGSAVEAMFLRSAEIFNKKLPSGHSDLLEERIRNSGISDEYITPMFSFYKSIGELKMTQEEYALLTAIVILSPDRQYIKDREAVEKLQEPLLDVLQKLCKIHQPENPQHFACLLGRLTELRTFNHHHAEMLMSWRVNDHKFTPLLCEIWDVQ
How it was run: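 Antagonist mode: chenodeoxycholic acid at 50 uM final stimulates a UAS-driven beta-lactamase reporter in HEK 293T FXR-bla cells during 16 h, 37C compound exposure. Read-out is FRET substrate fluorescence after 2 h at room temperature.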

[11] = qHTS assay to identify small molecule agonists of the farnesoid-X-receptor (FXR) signaling pathway - cell viability counter screen (AID 743218); further: nearly all actives have a fitted effect of over 45% in size; further: potency means the concentration at half of the fitted maximal effect
How it was run: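 Viability counter screen in the same wells: CellTiter-Glo luminescence, 30 min room-temperature incubation, measured after the beta-lactamase read. Cells were GeneBLAzer FXR-UAS-bla HEK 293T, compound-treated 16 h at 37C.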

[12] = biological target: Bile acid receptor (Homo sapiens) (UniProt Q96RI1); assay: qHTS assay to identify small molecule agonists of the farnesoid-X-receptor (FXR) signaling pathway (AID 743220; active means well fitted activation curve with a large enough effect in the signal ratio in the repeat runs, not every such curve was filed as active; the % refers to the signal ratio)
How it was run: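 FXR-UAS-bla HEK 293T cells carrying a UAS-driven beta-lactamase reporter were plated for 5 h at 37C/5% CO2, then exposed to DMSO-dissolved Tox21 10K compounds for 16 h at 37C. A LiveBLAzer B/G FRET substrate was loaded for 2 h at room temperature before fluorescence reading.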

[13] = qHTS assay to identify small molecule antagonists of the farnesoid-X-receptor (FXR) signaling pathway - cell viability counter screen (AID 743221; active means well fitted cell-killing curve with a large enough effect in the repeat runs, not every such curve was filed as active; further: nearly all actives have a fitted effect of over 50% in size; further: potency means the concentration at half of the fitted maximal effect)
How it was run: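 FXR-UAS-bla HEK 293T cells were treated with test compounds plus chenodeoxycholic acid (50 uM final) for 16 h at 37 C. Cell viability in the same wells was then read as CellTiter-Glo luminescence after 30 min at room temperature.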

[14] = biological target: Vitamin D3 receptor (Homo sapiens) (UniProt P11473); assay: qHTS assay to identify small molecule agonists of the vitamin D receptor (VDR) signaling pathway (AID 743222; calls by dose curve)
Chain of Vitamin D3 receptor (Homo sapiens) (P11473 whole entry, looked up): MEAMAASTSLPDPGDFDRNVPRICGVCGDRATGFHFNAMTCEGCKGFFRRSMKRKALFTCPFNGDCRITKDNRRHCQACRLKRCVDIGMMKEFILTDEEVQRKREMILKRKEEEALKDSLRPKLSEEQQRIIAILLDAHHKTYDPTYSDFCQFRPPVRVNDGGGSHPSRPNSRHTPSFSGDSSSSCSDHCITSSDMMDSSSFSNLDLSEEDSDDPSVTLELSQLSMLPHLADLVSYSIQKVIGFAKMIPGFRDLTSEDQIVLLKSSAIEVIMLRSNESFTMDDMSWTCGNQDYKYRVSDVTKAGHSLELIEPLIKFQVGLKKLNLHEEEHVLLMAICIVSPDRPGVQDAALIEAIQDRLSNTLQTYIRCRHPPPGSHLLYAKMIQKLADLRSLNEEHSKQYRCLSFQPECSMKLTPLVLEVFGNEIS
How it was run: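 Agonist mode, beta-lactamase reporter: fluorescence from LiveBLAzer B/G FRET substrate (2 h, room temperature) read after 16 h compound treatment at 37 C of VDR-bla cells, which were pre-incubated 4 h after seeding.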

[15] = biological target: Vitamin D3 receptor (Homo sapiens) (UniProt P11473); assay: qHTS assay to identify small molecule antagonists of the vitamin D receptor (VDR) signaling pathway (AID 743223; active means well fitted inhibition curve with a large enough effect in the signal ratio in the repeat runs, not every such curve was filed as active; the % refers to the signal ratio)
How it was run: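 VDR-bla cells were plated, incubated 4 h at 37C, then given compound and 1alpha,25-dihydroxyvitamin D3 (3 nM final). After 16 h at 37C, LiveBLAzer B/G FRET substrate was added for 2 h at room temperature and fluorescence read.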

[16] = qHTS assay to identify small molecule agonists of the vitamin D receptor (VDR) signaling pathway - cell viability counter screen (AID 743224); further: nearly all actives have a fitted effect of over 50% in size; further: potency means the concentration at half of the fitted maximal effect
How it was run: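 Counter screen run in the same wells as the VDR-bla reporter assay: CellTiter-Glo luminescence, 30 min at room temperature, after 16 h compound treatment at 37C of cells pre-plated for 4 h.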

[17] = qHTS assay for small molecule agonists of the antioxidant response element (ARE) signaling pathway (AID 743202; active means well fitted activation curve with a large enough effect in the signal ratio in the repeat runs, not every such curve was filed as active; the % refers to the signal ratio)
How it was run: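 Following a 16 h, 37 C exposure of reporter HepG2 cells (ARE-driven beta-lactamase, 2,000 cells/well) to compounds, FRET substrate was applied for 2 h at room temperature and fluorescence intensity recorded.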

[18] = biological target: Peroxisome proliferator-activated receptor delta (Homo sapiens) (UniProt Q03181); assay: qHTS assay to identify small molecule agonists of the peroxisome proliferator-activated receptor delta (PPARd) signaling pathway (AID 743212; calls by dose curve)
How it was run: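 Beta-lactamase reporter read by fluorescence (LiveBLAzer B/G FRET, 2 h, room temperature). Test agents, in DMSO, incubated at 37 C with PPARd-bla HEK293H cells.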

[19] = qHTS assay to identify small molecule antagonists of the peroxisome proliferator-activated receptor gamma (PPARg) signaling pathway - cell viability counter screen (AID 743194); details: Potency: co-treated with 50 nM rosiglitazone; further: nearly all actives have a fitted effect of over 55% in size
How it was run: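 PPARg-UAS-bla HEK293H cells were plated, rested 5 h at 37 C, then treated with compounds plus rosiglitazone (50 nM final) for 17 h at 37 C; viability was then read by CellTiter-Glo luminescence after 30 min at room temperature.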

Measured: Potency

CC[N+]1(CCOC(=O)C(O)(c2ccccc2)c2ccccc2)CCCCC1
inactive: [1] | [2] | [3] | [4] | [5] | [6] | [7] | [8] | [9] | [10] | [11] | [12] | [13] | [14] | [15] | [16]

COc1ccc(C(=O)c2c(C)n(CCN3CCOCC3)c3ccccc23)cc1
inactive: [1] | [2] | [17] | [4] | [5] | [6] | [7] | [18] | [8] | [12] | [13] | [16]

CC(C)(C)CC(C)(C)c1ccc(O)cc1
30.6 µM (active) and inactive: [4]
54.8 µM (active) and inactive: [11]
15.5 µM (active) and inactive: [16]
active: [5] 54.9 µM and 29.8 µM | [7] 34.7 µM | [8] 27.5 µM | [13] 49 µM
inactive: [19] | [18] | [9] | [12] | [14]

CC(Cc1ccccc1)NCc1ccccc1Cl (centres undefined)
inactive: [1] | [2] | [3] | [19] | [4] | [5] | [6] | [18] | [8] | [9] | [13] | [14] | [15] | [16]

O=C(O)CCCOc1ccc(Cl)cc1Cl
inactive and 27.8 µM (active): [4]
inactive: [1] | [17] | [5] | [6] | [7] | [8] | [13] | [14] | [16]

Nc1ccccc1C(=O)OCC(O)CO (centres undefined)
inactive: [19] | [17] | [4] | [5] | [6] | [7] | [8] | [9] | [13] | [14] | [15] | [16]

c1ccc2c(c1)-c1cccc3cccc-2c13
inactive: [1] | [19] | [17] | [4] | [6] | [7] | [8] | [11] | [13] | [14] | [15] | [16]

O=C(O)c1ccc(=O)[nH]c1
inactive: [17] | [4] | [5] | [6] | [7] | [8] | [11] | [13] | [15] | [16]

CNC(=O)Oc1cccc(N=CN(C)C)c1
inactive: [1] | [2] | [19] | [4] | [5] | [7] | [10] | [11] | [13] | [14] | [15]

CCCSP(=S)(OCC)Oc1ccc(SC)cc1 (centres undefined)
inactive: [1] | [2] | [3] | [19] | [17] | [4] | [5] | [7] | [18] | [8] | [10] | [11] | [12] | [13] | [14] | [15]

CC(CC(C(N)=O)(c1ccccc1)c1ccccc1)N(C)C (centres undefined)
inactive: [3] | [19] | [4] | [5] | [6] | [7] | [18] | [8] | [9] | [11] | [13] | [14] | [15] | [16]

CCCCCCCCCCCCCCCl
inactive: [1] | [2] | [17] | [4] | [5] | [6] | [7] | [8] | [9] | [11] | [13] | [14] | [15] | [16]

C#CC(O)(C=CCl)CC (centres undefined)
inactive: [3] | [19] | [17] | [4] | [5] | [6] | [7] | [18] | [8] | [9] | [10] | [11] | [12] | [13] | [14] | [15]

CCCN(CCC)C(=O)Cc1c(-c2ccc(Cl)cc2)nc2ccc(Cl)cn12
inactive: [1] | [2] | [4] | [5] | [6] | [7] | [8] | [11] | [12] | [13] | [16]

Cc1nnc(-c2ccccc2)c(=O)n1N
inactive: [1] | [2] | [19] | [17] | [4] | [5] | [6] | [7] | [8] | [9] | [10] | [11] | [13] | [14]

CN1C[C@H](C(=O)N[C@]2(C)O[C@@]3(O)[C@@H]4CCCN4C(=O)[C@H](Cc4ccccc4)N3C2=O)C=C2c3cccc4[nH]cc(c34)C[C@H]21
inactive: [2] | [19] | [4] | [5] | [7] | [8] | [11] | [12] | [13] | [16]
43.8 µM (active) and inactive: [3]
21.8 µM (active) and inactive: [1]

CCC(C)Cl (centres undefined)
inactive: [1] | [2] | [3] | [19] | [17] | [4] | [5] | [6] | [7] | [8] | [11] | [13] | [14] | [15]

COc1ccc2c(c1OC)C(=O)O[C@H]2[C@@H]1c2cc3c(cc2CCN1C)OCO3
inactive: [1] | [2] | [3] | [19] | [17] | [4] | [5] | [6] | [7] | [8] | [9] | [11] | [13] | [16]
